Data taken from ChEMBL document CHEMBL3988442, “University of Dundee, Small-Polar-MMV Screening Library” (2021).
For some assays here: Results with a measured potency or affinity are listed apart.

Experiments:
Set-up in all cases: scale not given: direction of the effect not stated beside the values
[1] = target: Protein translocase subunit SecA (Escherichia coli (strain K12)) (UniProt P10408); assay: Assay to Identify E. coli SecA ATPase Inhibitors; format: functional; settings: 30 µM
[2] = target: T1, Ubiquitin-activating enzyme e1, putative (Leishmania donovani (strain BPK282A1)) (UniProt E9BSI1); assay: Leishmania donovani Ubiquitin Activating Enzyme (LdE1); format: functional; settings: 30 µM
T1 sequence (whole entry): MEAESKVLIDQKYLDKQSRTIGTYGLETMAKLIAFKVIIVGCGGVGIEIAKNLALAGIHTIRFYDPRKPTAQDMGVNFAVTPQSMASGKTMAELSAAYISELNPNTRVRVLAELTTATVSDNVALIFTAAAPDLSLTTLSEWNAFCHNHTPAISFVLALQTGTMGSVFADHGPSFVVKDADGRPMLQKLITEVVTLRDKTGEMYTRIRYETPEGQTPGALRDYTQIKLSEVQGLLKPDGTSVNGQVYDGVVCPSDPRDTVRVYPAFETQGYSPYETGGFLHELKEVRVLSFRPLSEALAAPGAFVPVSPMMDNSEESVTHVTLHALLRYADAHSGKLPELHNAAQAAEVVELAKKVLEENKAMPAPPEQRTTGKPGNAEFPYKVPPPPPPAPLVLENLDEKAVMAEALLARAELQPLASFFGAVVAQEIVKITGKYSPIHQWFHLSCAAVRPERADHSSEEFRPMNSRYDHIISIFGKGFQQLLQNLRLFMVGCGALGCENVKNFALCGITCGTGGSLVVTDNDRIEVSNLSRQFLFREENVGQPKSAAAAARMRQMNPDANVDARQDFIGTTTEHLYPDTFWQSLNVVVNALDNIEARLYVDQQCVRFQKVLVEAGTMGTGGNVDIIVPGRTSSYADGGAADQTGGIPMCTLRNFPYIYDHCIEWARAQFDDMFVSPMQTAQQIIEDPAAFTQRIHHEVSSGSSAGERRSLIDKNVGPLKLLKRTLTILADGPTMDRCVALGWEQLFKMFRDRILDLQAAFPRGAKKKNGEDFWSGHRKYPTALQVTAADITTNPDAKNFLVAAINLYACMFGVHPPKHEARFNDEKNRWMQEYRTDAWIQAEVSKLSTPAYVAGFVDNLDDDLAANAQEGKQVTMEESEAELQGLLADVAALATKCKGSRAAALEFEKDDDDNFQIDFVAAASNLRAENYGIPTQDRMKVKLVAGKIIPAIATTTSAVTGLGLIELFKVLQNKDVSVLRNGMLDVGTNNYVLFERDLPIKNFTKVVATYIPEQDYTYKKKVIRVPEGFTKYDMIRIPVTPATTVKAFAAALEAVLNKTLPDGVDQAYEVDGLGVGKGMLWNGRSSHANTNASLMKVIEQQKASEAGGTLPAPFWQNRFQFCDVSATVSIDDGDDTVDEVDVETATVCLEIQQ

[3] = target: T2, Aspartate--tRNA(Asp/Asn) ligase (Mycobacterium tuberculosis (strain ATCC 25618 / H37Rv)) (UniProt P9WFW3); assay: Assay for Asp RNA synthetase-1 from Mycobacterium tuberculosis; format: functional; settings: 30 µM; further: in the data most compounds retested in dose-response had high values
T2 sequence (whole entry): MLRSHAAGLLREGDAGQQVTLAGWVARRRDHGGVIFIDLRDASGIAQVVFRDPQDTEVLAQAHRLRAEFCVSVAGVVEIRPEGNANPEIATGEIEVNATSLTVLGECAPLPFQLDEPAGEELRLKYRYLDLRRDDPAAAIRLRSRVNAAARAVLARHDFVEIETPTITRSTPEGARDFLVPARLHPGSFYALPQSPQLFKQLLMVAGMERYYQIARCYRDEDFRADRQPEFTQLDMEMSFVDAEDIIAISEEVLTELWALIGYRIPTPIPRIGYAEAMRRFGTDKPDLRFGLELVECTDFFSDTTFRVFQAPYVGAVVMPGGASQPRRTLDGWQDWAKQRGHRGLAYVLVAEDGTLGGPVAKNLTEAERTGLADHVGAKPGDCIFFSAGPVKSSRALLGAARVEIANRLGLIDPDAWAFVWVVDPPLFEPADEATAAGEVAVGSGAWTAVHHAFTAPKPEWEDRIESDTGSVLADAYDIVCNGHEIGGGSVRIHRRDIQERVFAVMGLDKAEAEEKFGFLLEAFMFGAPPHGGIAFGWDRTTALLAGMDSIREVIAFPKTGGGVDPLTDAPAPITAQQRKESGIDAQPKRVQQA

[4] = target: AMP-activated protein kinase, AMPK (Homo sapiens) (UniProt P54646+O43741+P54619+Q9UGJ0+Q9Y478+Q13131+Q9UGI9); assay: AMP-dependent Kinase enzyme assay. An in vitro enzyme assay that detects ADP turnover that is directly proportional to AMPK activity. This uses naive AMPK that is activated during the assay with MK-8722; format: functional; settings: 30 µM
[5] = target: Sialic acid-binding Ig-like lectin 9 (Homo sapiens) (UniProt Q9Y336); assay: Hs-Siglec9 ALPHAscreen SOP 20170721; settings: 10 µM
Sialic acid-binding Ig-like lectin 9 (Homo sapiens), sequence (Q9Y336 whole entry): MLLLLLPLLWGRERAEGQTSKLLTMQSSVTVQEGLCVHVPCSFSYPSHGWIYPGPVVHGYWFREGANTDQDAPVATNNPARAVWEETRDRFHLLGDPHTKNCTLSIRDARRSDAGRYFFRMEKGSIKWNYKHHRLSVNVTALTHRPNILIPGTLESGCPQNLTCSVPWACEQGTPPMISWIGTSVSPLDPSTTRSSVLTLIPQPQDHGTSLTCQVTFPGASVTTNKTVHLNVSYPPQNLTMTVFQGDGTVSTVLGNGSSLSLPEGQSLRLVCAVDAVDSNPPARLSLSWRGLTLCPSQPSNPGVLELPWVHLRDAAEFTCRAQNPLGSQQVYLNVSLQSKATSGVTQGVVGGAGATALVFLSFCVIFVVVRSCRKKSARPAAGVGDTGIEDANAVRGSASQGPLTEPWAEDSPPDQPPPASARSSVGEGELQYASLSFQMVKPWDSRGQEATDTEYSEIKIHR

[6] = test system: Trypanosoma cruzi; assay: Trypanosoma cruzi phosphomannomutase and mannose-1-phosphate guanylyltransferase assay; format: functional; settings: 10 µM
[7] = target: T3, Arginase-2, mitochondrial (Homo sapiens) (UniProt P78540); assay: in vitro enzyme assay to detect the production of urea directly proportional to the activity of Arginase II; format: functional; settings: 33.3 µM; further: in the data most compounds retested in dose-response had high values
T3 sequence (whole entry): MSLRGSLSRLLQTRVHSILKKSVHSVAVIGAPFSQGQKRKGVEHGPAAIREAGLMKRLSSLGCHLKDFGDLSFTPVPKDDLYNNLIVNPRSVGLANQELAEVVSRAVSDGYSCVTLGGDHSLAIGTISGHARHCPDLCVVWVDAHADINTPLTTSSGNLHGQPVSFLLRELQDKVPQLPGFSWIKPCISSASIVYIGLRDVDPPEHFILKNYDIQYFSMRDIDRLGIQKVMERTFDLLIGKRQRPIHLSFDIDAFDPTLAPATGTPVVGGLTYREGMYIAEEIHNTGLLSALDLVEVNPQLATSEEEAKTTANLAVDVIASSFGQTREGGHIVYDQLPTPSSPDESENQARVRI

[8] = target: T4, Proteasome subunit beta (Trypanosoma cruzi) (UniProt O96673); assay: Trypanosoma cruzi proteasome chymotrypsin-like activity (TcProtChymo) assay.; further: in the data most compounds retested in dose-response had high values; format: functional; settings: 9.37 µM
T4 sequence (whole entry): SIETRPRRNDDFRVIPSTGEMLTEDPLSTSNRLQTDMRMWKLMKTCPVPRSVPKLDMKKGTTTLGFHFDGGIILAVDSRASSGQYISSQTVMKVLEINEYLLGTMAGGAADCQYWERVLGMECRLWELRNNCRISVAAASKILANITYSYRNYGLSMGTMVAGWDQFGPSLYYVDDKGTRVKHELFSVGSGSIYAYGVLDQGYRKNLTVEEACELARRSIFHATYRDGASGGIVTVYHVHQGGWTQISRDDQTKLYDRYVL

[9] = organism: Homo sapiens; assay: To identify inhibition of the IFN signalling (Jak-Stat) pathway via expression of an eGFP reporter gene under the control of an IFN-stimulated response element (ISRE) containing MxA promoter.; format: functional; settings: 30 µM
[10] = target: Shiga toxin 2 (Escherichia coli O157:H7) (UniProt P09385+P09386); assay: E. coli 0.157:H7 Shiga Toxin SOP - stx2 screening assay; format: functional; settings: 30 µM
[11] = target: T5, Tyrosyl-tRNA synthetase, putative (Trypanosoma cruzi (strain CL Brener)) (UniProt Q4DSP6); assay: Trypanosoma cruzi tyrosyl tRNA synthetase (TcYRS) _High Tyrosine SOP; format: functional; settings: 30 µM; further: in the data most compounds retested in dose-response had high values
T5 sequence (whole entry): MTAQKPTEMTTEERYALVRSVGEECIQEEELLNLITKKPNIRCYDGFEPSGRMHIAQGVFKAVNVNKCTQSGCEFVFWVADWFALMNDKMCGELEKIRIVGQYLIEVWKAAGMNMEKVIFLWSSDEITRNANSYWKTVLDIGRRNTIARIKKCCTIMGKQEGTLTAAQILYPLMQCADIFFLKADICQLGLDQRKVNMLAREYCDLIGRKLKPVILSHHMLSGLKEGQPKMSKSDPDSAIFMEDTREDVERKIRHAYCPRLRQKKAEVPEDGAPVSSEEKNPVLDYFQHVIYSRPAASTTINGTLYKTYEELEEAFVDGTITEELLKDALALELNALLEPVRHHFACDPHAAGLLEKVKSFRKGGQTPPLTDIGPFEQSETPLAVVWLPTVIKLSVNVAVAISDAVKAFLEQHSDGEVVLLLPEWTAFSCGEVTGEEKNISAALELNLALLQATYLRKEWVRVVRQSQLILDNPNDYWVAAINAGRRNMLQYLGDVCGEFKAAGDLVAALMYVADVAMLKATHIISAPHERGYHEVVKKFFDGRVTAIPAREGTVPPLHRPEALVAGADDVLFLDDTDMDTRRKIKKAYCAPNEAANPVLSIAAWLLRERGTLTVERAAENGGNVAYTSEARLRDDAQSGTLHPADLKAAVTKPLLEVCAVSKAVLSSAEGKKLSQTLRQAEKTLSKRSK

[12] = target: T5, Tyrosyl-tRNA synthetase, putative (Trypanosoma cruzi (strain CL Brener)); assay: Trypanosoma cruzi tyrosyl tRNA synthetase (TcYRS) SOP; format: functional; settings: 30 µM
[13] = target: Chromo domain-containing protein 1 (Saccharomyces cerevisiae (strain ATCC 204508 / S288c) (Baker's yeast)) (UniProt P32657); assay: ScCHD-1 Enzyme Inhibition Assay; format: functional; settings: 30 µM; further: in the data most compounds retested in dose-response had high values
Chromo domain-containing protein 1 (Saccharomyces cerevisiae (strain ATCC 204508 / S288c) (Baker's yeast)), sequence (P32657 whole entry, the tested form may be a part): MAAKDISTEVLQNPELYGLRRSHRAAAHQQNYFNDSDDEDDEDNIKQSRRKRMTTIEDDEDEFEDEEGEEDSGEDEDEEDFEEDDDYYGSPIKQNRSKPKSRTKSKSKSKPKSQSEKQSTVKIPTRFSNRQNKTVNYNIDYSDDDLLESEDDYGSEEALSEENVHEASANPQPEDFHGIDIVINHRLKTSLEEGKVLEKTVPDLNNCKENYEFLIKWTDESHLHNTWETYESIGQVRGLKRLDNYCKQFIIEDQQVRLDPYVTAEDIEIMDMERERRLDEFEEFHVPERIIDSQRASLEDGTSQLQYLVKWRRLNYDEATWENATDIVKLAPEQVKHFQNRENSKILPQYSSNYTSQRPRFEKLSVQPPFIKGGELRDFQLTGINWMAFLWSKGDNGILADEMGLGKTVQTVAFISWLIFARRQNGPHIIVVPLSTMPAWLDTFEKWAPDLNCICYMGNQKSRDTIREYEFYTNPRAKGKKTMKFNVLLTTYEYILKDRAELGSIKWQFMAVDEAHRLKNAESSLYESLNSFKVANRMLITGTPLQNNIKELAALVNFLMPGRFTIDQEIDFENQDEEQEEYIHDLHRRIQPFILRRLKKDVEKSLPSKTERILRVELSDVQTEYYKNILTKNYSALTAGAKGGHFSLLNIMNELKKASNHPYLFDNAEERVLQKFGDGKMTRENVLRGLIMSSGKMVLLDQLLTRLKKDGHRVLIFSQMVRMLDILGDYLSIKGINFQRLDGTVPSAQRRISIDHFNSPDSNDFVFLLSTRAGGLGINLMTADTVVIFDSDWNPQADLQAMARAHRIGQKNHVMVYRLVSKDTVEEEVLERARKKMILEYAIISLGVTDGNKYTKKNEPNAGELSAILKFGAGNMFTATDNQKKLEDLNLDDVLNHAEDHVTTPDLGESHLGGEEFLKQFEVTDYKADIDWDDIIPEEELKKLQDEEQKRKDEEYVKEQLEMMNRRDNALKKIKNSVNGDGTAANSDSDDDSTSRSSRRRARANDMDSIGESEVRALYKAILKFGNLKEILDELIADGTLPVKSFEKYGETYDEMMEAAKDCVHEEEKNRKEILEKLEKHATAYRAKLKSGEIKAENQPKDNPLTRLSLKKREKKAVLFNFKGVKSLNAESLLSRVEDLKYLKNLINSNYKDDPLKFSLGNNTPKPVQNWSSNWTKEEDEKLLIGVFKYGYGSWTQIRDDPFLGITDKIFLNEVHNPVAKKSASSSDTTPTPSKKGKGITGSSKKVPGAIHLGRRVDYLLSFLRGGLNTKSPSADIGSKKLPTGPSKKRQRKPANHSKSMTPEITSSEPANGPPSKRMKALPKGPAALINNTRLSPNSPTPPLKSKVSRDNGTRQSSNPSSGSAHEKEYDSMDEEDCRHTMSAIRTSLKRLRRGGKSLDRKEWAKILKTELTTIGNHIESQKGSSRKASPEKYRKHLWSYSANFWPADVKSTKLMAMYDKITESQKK

Protein translocase subunit SecA (Escherichia coli (strain K12)), sequence (P10408 whole entry): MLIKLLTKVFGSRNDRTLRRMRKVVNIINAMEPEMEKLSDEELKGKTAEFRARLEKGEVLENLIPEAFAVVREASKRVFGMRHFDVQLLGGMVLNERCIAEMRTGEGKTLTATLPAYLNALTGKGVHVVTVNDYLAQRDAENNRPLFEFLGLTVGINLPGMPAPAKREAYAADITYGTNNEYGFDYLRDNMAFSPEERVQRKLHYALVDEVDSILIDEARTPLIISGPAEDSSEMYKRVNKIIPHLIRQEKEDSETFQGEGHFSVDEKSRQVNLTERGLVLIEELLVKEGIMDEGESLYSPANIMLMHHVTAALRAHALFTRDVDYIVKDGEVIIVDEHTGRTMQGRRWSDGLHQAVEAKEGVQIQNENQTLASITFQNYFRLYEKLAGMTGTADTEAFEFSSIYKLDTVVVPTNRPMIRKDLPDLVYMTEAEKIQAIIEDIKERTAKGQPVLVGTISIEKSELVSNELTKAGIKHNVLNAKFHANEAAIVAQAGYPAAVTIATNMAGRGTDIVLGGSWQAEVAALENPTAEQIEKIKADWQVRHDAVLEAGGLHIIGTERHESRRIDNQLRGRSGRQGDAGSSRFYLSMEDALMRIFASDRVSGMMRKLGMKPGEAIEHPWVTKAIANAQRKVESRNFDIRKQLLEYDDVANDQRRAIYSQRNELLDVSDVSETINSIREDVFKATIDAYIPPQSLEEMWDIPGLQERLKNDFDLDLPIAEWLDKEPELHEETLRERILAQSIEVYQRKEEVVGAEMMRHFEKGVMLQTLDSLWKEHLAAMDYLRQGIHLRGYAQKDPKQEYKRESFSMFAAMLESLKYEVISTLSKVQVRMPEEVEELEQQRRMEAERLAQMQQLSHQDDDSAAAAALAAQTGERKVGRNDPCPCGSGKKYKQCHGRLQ

Q: What does the source list for c1cc(NC2CC3(CCN(Cc4cc[nH]n4)C3)C2)ncn1 (configuration not stated)?
A: Percent Effect [1]: -3.9%; Percent Effect [2]: -4.05%; Percent Effect [3]: -4.78%; Percent Effect [4]: 5.87%; Percent Effect [5]: 0.0436%; Percent Effect [6]: 5.73%; Percent Effect [7]: -3.02%; Percent Effect [8]: 2.18%; Percent Effect [9]: -4.19%; Percent Effect [10]: 0.0104%; Percent Effect [11]: 2.15%; Percent Effect [12]: 3.9%; Percent Effect [13]: -8.87%

Q: With COCC(=O)NC1CC2(CCN(CCF)CC2)Oc2ccccc21 (configuration not stated) as the compound, how does the Percent Effect [1] read?
A: -7.73%

Q: And the Percent Effect [2]?
A: 1.3%

Q: What about the Percent Effect [3] of the same compound?
A: -6.51%

Q: And the Percent Effect [5]?
A: -0.183%

Q: What about the Percent Effect [6] of the same compound?
A: -2.63%

Q: What about the Percent Effect [7] of the same compound?
A: 1.37%

Q: What about the Percent Effect [8] of the same compound?
A: 8.67%

Q: What about the Percent Effect [9] of the same compound?
A: 16.2%

Q: And the Percent Effect [10]?
A: 6.84%

Q: What about the Percent Effect [11] of the same compound?
A: 0%

Q: What about the Percent Effect [12] of the same compound?
A: -2.5%

Q: What about the Percent Effect [13] of the same compound?
A: -22.9%

Q: What does the source list for COCCN1CCC2(CCCN(c3ncccn3)C2)C1 (configuration not stated)?
A: Percent Effect [1]: -2.69%; Percent Effect [2]: 2.67%; Percent Effect [3]: -4.34%; Percent Effect [4]: 10.4%; Percent Effect [5]: 2.96%; Percent Effect [6]: -2.17%; Percent Effect [7]: 8.16%; Percent Effect [8]: 4.32%; Percent Effect [9]: -7.02%; Percent Effect [10]: -6.31%; Percent Effect [11]: -1.06%; Percent Effect [12]: -3.85%; Percent Effect [13]: -4.53%

Q: Which results are given for COCCN1CCN(Cc2ccncc2)[C@H]2CS(=O)(=O)C[C@H]21?
A: Percent Effect [1]: -10.2%; Percent Effect [2]: 10.8%; Percent Effect [3]: -1.29%; Percent Effect [5]: 17.6%; Percent Effect [6]: 6.3%; Percent Effect [7]: 16.4%; Percent Effect [8]: 5.99%; Percent Effect [9]: 6.91%; Percent Effect [10]: 11.1%; Percent Effect [11]: 4.79%; Percent Effect [12]: 14.6%; Percent Effect [13]: -4.57%

Q: NC(=O)CN1CCCN(C(=O)Cc2ccc3c(c2)OCO3)CC1 was tested. Which Percent Effect [1] did it give?
A: -0.196%

Q: And the Percent Effect [2]?
A: 5.33%

Q: And the Percent Effect [3]?
A: -1.81%

Q: And the Percent Effect [5]?
A: 2.43%

Q: And the Percent Effect [6]?
A: -7.43%

Q: What about the Percent Effect [7] of the same compound?
A: 3.55%

Q: And the Percent Effect [8]?
A: 3.48%

Q: And the Percent Effect [9]?
A: 12%

Q: What about the Percent Effect [10] of the same compound?
A: -21.4%

Q: What about the Percent Effect [11] of the same compound?
A: 3.68%

Q: What about the Percent Effect [12] of the same compound?
A: 10.3%

Q: And the Percent Effect [13]?
A: -7.19%
